This is an account of results in PubChem BioAssay (NCATS).

Records with an inconclusive call do not appear. Activity calls are given as the source filed them. The call rests on the fitted dose curve; in most records, active means well fitted activation curve with a large enough effect in the main read-out, with a control signal flat (not every such curve was filed as active); inconclusive means small, poorly fitted or top-dose-only effect, or effect the other way, or a change in a side signal; inactive means flat fitted curve, though single readings scatter.

3',5'-cyclic-AMP phosphodiesterase 4B (Homo sapiens), sequence (Q07343 whole entry, looked up): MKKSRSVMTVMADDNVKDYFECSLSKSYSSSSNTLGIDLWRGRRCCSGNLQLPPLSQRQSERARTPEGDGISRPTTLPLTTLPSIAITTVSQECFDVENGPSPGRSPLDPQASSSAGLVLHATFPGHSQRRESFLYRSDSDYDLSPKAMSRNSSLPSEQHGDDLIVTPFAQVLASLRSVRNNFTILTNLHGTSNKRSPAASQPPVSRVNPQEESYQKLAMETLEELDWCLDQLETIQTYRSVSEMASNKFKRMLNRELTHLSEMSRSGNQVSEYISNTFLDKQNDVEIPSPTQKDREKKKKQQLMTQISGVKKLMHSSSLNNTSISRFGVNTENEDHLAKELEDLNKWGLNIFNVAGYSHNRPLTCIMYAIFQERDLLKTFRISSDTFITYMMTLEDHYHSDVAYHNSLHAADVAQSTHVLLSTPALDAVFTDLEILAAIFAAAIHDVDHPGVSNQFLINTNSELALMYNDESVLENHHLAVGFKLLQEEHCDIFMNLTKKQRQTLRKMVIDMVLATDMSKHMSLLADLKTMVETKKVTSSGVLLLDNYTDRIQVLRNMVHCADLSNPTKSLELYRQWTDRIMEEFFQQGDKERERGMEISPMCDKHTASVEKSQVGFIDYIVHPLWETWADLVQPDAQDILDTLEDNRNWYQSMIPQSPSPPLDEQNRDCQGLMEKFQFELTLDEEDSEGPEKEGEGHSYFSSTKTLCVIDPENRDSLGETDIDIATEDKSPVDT

The test concerns the target 3',5'-cyclic-AMP phosphodiesterase 4B (Homo sapiens) (UniProt Q07343). The experiment in a line: qHTS Assay for Inhibitors of PDE-IV (AID 607). To be noted: HEK293 ACTOne CNG channel cells, membrane potential fluorescence; series mostly up to 22.9 µM. An excerpt:
NIH Chemical Genomics Center [NCGC]
NIH Molecular Libraries Screening Centers Network [MLSCN]
The cyclic nucleotide phosphodiesterases (PDEs) are proteins that catalyze hydrolysis of 3', 5'-cyclic nucleotides, such as cyclic adenosine monophosphate (cAMP) and cyclic guanosine monophosphate (cGMP), to their corresponding 5'-nucleotide monophosphates. These enzymes play an important role in controlling cellular concentrations of cyclic nucleotides and have a central role in a variety of intracellular signaling events. cAMP PDEs are emerging as a promising class of drug targets in asthma and cardiovascular disease therapeutic areas.
There are no commercially available cell-based screening assays for PDE inhibitors: currently biochemical assays are done using pure substrates (cAMP or cGMP) and purified recombinant PDE enzymes. As with other biochemical screens on intracellular targets, false positives and false negatives may result from issues involving cell membrane permeability, cellular metabolism, and the like.
Here we report the development of a cell-based screening assay for cAMP phosphodiesterase (PDE) inhibitors. The assay is based on the BD ACTOne# technology (BD Biosciences) which utilizes a modified cyclic nucleotide-gated channel (CNG) to monitor intracellular cAMP changes in live cells. The CNG channel is localized on the plasma membrane, and opens when the intracellular cAMP level increases, resulting in ion flux and cell membrane depolarization. The influx of cations through the CNG channel can be quantified using membrane potential (MP) dyes. We modified the BD ACTOne technology to allow the detection of PDE inhibitors, and performed an inhibitor screen for PDE-IV, which is expressed endogenously in HEK293 cells. We optimized this assay in homogeneous 1536-well plate assay format for high throughput screening.
NCGC Assay Protocol Summary:
The medium contained 10% FBS (Invitrogen), 2 mM L-glutamine, and 250 ug/ml G418 (Cellgro) and 1 ug/ml puromycin (Clontech). ACTOneTM parental cells (BD Biosciences) were maintained in the same medium without puromycin.
The activity of the CNG channel was measured by BD ACTOneTM membrane potential dye kit (BD Biosciences). Forskolin, a positive control for cAMP activation and RO 20-1724, a PDE inhibitor, were both purchased from Sigma and solublized in DMSO.
Sequence,Parameter,Value,Description
1,Reagent,3 uL,1000 cells/well 1536 TC treated Black plate
3,Compound,0.5 uL,Kalypsys dispense RO 20-1724 100 uM final [A]
4,Reagent,3 uL,BD membrane potential dye
6,Compound,23 nL,Final concentration was 0.7nM to 22.9uM
8,Detector,EX 535 / EM 590 [B],Envision
Footnotes: [A] The stock 2 mM RO 20-1724 PDE inhibitor was made in 10 % DMSO. Parental cell line received 10 uM forskolin + 100 uM RO. [B] Envsion settings: Bottom Excitation 535/20 nm top emission 590/20, gain of 150 and 5 flashes per well.
Keywords: PDE, PDE-IV, cytotoxicity, flourescence, MLSMR, MLSCN, NIH Roadmap, qHTS, NCGC
On to `Cc1cc(C)nc(NS(=O)(=O)c2ccc(N)cc2)n1`, for which the outcome was inactive.
To `O=C(O)c1ccccc1C(=O)Nc1ccc(S(=O)(=O)Nc2nccs2)cc1` belongs “inactive”.
To `CCS(=O)(=O)CCn1c([N+](=O)[O-])cnc1C` belongs “inactive”; to `Cc1ncc(CO)c(CN)c1O`, “inactive”.
`CC[N+](CC)(CC(=O)Nc1c(C)cccc1C)Cc1ccccc1`: the result was inactive.
Take `Nc1ccc(S(=O)(=O)c2ccc(N)cc2)cc1`: the call was inactive.
The entry for `Cn1c([N+](=O)[O-])cnc1COC(N)=O` is “inactive”.
As to `CCCNC(C)(C)COC(=O)c1ccccc1`, the compound was called inactive.
As to `CC(C)(C)C(=O)OCOC(=O)[C@@H]1N2C(=O)[C@@H](NC(=O)[C@H](N)c3ccccc3)[C@H]2SC1(C)C`, the call was inactive.
Regarding `CCOC(=O)[C@H](CCc1ccccc1)N[C@@H](C)C(=O)N1CCC[C@H]1C(=O)O`, the result was inactive.
To `NC(=O)CC[C@@H](N)C(=O)O` belongs “inactive”; to `NS(=O)(=O)c1ccc(C(=O)O)cc1`, “inactive”.
The entry for `COc1ccc2cc(CCC(C)=O)ccc2c1` is “inactive”; for `CC[N+](C)(CC)CCOC(=O)C1c2ccccc2Oc2ccccc21` it is “inactive”; for `Cn1c(=O)c2c(ncn2CCO)n(C)c1=O` it is “inactive”.
To `CCN(CC)CCc1nc(-c2ccccc2)no1` belongs “inactive”.
Consider `CCCCOC(=O)c1ccc(N)cc1`, for which the compound was called inactive.
The entry for `NC(N)=NCCN1CCCCCCC1` is “inactive”.
The entry for `CN1C(C)(C)CCCC1(C)C` is “inactive”.
Take `CC(C)=CCC/C(C)=C/CO`: the result was inactive.
The entry for `CC(=O)SC[C@@H](Cc1ccccc1)C(=O)NCC(=O)OCc1ccccc1` is “inactive”; for `NC(N)=NS(=O)(=O)c1ccc(N)cc1` it is “inactive”; for `CN/C(=C\[N+](=O)[O-])NCCSCc1csc(CN(C)C)n1` it is “inactive”.
Take `Cc1c(NC(C)C)c(=O)n(-c2ccccc2)n1C`: the compound was classed as inactive.
Take `Cc1c(N(C)C)c(=O)n(-c2ccccc2)n1C`: the compound was called inactive.
To `NCc1ccc(S(N)(=O)=O)cc1` belongs “inactive”; to `CC(=O)N[C@@H](CC(C)C)C(=O)O`, “inactive”.
To `C[C@@H]1CCC[C@H](C)N1` belongs “inactive”; to `CCc1cccc(CC)c1NC(=O)CN(CC(=O)O)CC(=O)O`, “inactive”.
Consider `CC(=O)NS(=O)(=O)c1ccc(N)cc1`, for which the result was inactive.
The entry for `O=C(O)c1ccccc1OP(=O)(O)O` is “inactive”; for `O=S1(=O)OC(c2ccc(O)cc2)(c2ccc(O)cc2)c2ccccc21` it is “inactive”.
The entry for `O=C(Cn1ccnc1[N+](=O)[O-])NCCO` is “inactive”.
To `CN(C(=O)c1c(O)c2ccccc2n(C)c1=O)c1ccccc1` belongs “inactive”.
Take `COc1ccc(NS(=O)(=O)c2ccc(N)cc2)nn1`: the compound was classed as inactive.
For `CCCCC1(COC(=O)CCC(=O)O)C(=O)N(c2ccccc2)N(c2ccccc2)C1=O`, the compound was called inactive.
As for `Cc1cc(NC(=O)C2=C(O)c3ccccc3S(=O)(=O)N2C)no1`, the compound was called inactive.
To `C[N+](C)(C)CC[N+]1(C)Cc2c(Cl)c(Cl)c(Cl)c(Cl)c2C1` belongs “inactive”; to `Cc1c(NC(=O)c2cccnc2)c(=O)n(-c2ccccc2)n1C`, “inactive”; to `NS(=O)(=O)c1cc2c(cc1C(F)(F)F)NCNS2(=O)=O`, “inactive”.
